Source: PubChem BioAssay
KinaseGlo FLuc: Kinase-Glo luciferase inhibition (counter-screen); Kinase-Glo luciferase, ATP luminescence, 8 min; Potency, µM (series often up to 38.3 µM), for the others: at the top dose activity change, negative = inhibition, usual class: inhibitors; 200,000 compounds, 0.28% hits; note: % is set by controls: 0 for no effect and ±100 for the full control effect; nearly all actives have a fitted effect of over 60% in size
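Substrate mix (final 50 mM imidazole pH 7.2, 50 mM KCl, 7 mM MgCl2, 10 uM ATP, 0.01% Tween 20, 0.05% BSA) plus pin-tool compound, then Kinase-Glo detection mix; 8 min ambient, luminescence read.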
SMN2 splice up: SMN2 splice variant enhancement. HEK293 SMN2-luciferase splicing reporter, luminescence, 30-36 h. Potency, µM (doses to about 46.1 µM), for the others: at the highest dose activity change, positive = activation, most hits filed as activators. 210,000 compounds, 2.8% hits; note: % of control where 0% means no effect; nearly all actives have a fitted effect of over 55% in size
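qHTS luciferase splicing reporter: luminescence rises when SMN2 exon 7 is included in transfected HEK293 cells. Compound exposure lasted 30-36 h at 37C, with 4.5 mM final sodium butyrate as control, followed by a ONE-Glo read.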
FLuc counter: inhibits or activates purified firefly luciferase, miR-21 counter-screen | purified FLuc, Km substrates, luminescence inhibition | Potency, µM (titrated, usually from 57.5 µM), without a hit: at the top dose activity change, negative = inhibition, most hits filed as inhibitors | 360,000 compounds, 6.9% hits | AID 588342;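 note: plate controls were vehicle for no effect and reference inhibitor for full effect; nearly all actives have a fitted effect of over 55% in size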
Target sequence (P08659 whole entry, looked up): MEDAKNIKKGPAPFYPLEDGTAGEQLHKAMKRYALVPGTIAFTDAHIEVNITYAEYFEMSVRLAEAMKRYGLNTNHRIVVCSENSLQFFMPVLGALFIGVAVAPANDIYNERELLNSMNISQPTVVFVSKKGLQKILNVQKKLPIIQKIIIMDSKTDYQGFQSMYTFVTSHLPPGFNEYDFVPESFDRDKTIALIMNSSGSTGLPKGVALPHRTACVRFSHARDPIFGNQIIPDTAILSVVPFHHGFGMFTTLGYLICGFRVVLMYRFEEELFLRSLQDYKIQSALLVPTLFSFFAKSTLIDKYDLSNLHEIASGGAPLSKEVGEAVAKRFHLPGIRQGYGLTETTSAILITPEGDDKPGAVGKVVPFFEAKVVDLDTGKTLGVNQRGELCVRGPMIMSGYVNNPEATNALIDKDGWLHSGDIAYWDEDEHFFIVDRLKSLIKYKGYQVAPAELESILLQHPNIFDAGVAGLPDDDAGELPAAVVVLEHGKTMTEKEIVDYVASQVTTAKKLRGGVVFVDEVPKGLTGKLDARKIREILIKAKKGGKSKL
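Biochemical qHTS of compounds, final roughly 60 µM downward over six points, against 10 nM purified firefly luciferase using Km concentrations of substrates (10 uM D-luciferin, 10 uM ATP) in Tris acetate pH 7.5 buffer; luminescence output.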
NPC1 promoter act: NPC1 promoter activation | Huh7 NPC1 promoter luciferase reporter, 24 h | Potency, µM (series often up to 9.22 µM), inactives show at the highest dose activation, hits mostly activators | 320,000 compounds, 2.4% hits | AID 485313; note: % of control where 0% means no effect; nearly all actives have a fitted effect of over 60% in size
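Luminescence from an NPC1 promoter-driven luciferase reporter in stably transfected Huh7 cells was measured after 24 h compound treatment at 37 °C, followed by 10 min ambient incubation with luciferase detection reagent.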
ELG1 genotox: induces genotoxicity in HEK293T cells with luciferase-tagged ELG1 | HEK293T ELG1-luciferase reporter, luminescence, 16 h | Potency, µM (series often up to 46 µM), inactives show top-dose activity change, positive = activation, most hits filed as activators | 330,000 compounds, 1.3% hits; note: % of control where 0% means no effect; nearly all actives have a fitted effect of over 60% in size
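DMSO vehicle served as control against compound-treated ELG1-luciferase HEK293T cells; exposure lasted 16 hr at 37 °C and 5% CO2, followed by ONE-Glo luminescence detection after 30 min.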
Rab9 prom act: activates the Rab9 promoter; Potency, µM (doses to about 9.22 µM), for inactives: top-dose activation, negative = inhibition, actives largely listed as activators; 320,000 compounds, 2.8% hits; Huh7 Rab9 promoter-luciferase reporter, luminescence, 24 h; note: % of control where 0% means no effect; nearly all actives have a fitted effect of over 60% in size
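Cell-based reporter: Huh7 stable for Rab9 promoter-driven luciferase, plated in reduced-serum medium with 10% FBS at 1500 cells/well, compound-treated 24 h at 37 °C, luminescence read after 10 min reagent.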
* = called active by the depositor; ? = inconclusive; nt = no result given; [ ] = another dose, or the depositor's remark. Compounds with a hit are over-represented: about 7.5% of the library has one in this group of screens. Calls come from the whole dose curve; as a rule, active = well fitted curve in the direction sought with a large enough effect; inconclusive = small, poorly fitted or top-dose-only effect, or another doubt; inactive = no such curve, though single readings can be large; an effect the other way counts as inactive or inconclusive. Potency is the fitted concentration of half-maximal effect.

SMILES	KinaseGlo FLuc	SMN2 splice up	FLuc counter	NPC1 promoter act	ELG1 genotox	Rab9 prom act
CCn1cnc2cc(NCc3cccc(OC)c3O)ccc21	1.5%	12.5%	12µM*	-0.2%	18.4µM*	-0.7%
O=C(COC(=O)CNC(=O)c1sc2ccccc2c1Cl)Nc1c(Cl)cc(Cl)cc1Cl	1.7%	10.4%	-1.0%	-0.9%	2.1%	3.8%
Cc1cc(OCC(=O)N2CCOCC2)ccc1[N+](=O)[O-]	nt	nt	23.9µM*	3.16µM*	?	2.82µM*
O=C(NC(=S)Nc1ccc2c(c1)OCCO2)c1cccc(Br)c1	0.1%	12.6µM*	10.7µM*	3.16µM*	?	3.16µM*
COc1ccc(-c2ccc(CCC(=O)O)o2)cc1	-3.5%	nt	5.36µM*	17.7%	11.9%	17.8%
Cc1cccc(OCC(O)CN2CC3(C)CC2CC(C)(C)C3)c1 (stereo not given)	0.6%	nt	8.2%	-3.6%	-4.0%	-5.8%
O=C(c1ccccc1Cl)N1N=C(c2cccs2)CC1c1cccc(O)c1 (stereo not given)	nt	nt	-2.2%	-4.4%	0.5%	2.7%
CCOc1ccc2nc(NC(=O)c3ccc(OCC4CCCO4)cc3)sc2c1 (stereo not given)	0.3%	?	2.69µM*	26.7%	-0.8%	15.5%
Cc1ccc(C)c(OCc2cc(C(=O)N3CCC(N4CCCC(O)C4)CC3)no2)c1 (stereo not given)	nt	nt	-1.3%	-1.2%	4.1%	4.2%
CC1CN(C(=O)Nc2ccc(C(=O)NCCc3ccc(Cl)cc3)cc2)c2ccccc2S1 (stereo not given)	nt	0.2%	-4.6%	nt	nt	nt
CCCOc1ccc(C(=O)CCNC(Cc2c[nH]c3ccccc23)C(=O)O)cc1 (stereo not given)	nt	nt	-14.1%	-0.3%	0.4%	-0.5%
CCN1CCN(C(c2cccc(Cl)c2)c2c(O)cc(C)n(CCOC)c2=O)CC1 (stereo not given)	nt	nt	-11.3%	nt	nt	nt
Cc1cc(C(=O)Nc2ccc(F)c(Cl)c2)on1	nt	nt	-14.2%	-1.0%	3.0%	1.6%
Cc1ccsc1/C=C/c1ccc2ccccc2n1	11.2µM*	0.891µM*	1.69µM*	2µM*	?	2.24µM*
O=C(NN1C(=O)/C(=C/c2cccs2)SC1=S)c1ccccc1	3.3%	-6.1%	0.4%	-1.8%	-1.4%	-4.5%
Nc1c(C(=O)N/N=C/c2cccnc2)cnn1-c1ccccc1	-19.5%	nt	?	16.7%	5.0%	13.6%
COc1cccc(C(=O)Nc2ccc(C)cc2)c1	-15.1%	11.2µM*	6.01µM*	1.41µM*	1.84µM*	1µM*
COc1ccc(CCNC(=O)c2[nH]c(C)c(C(C)=O)c2C)cc1OC	3.9%	?	5.9%	2.4%	-1.1%	2.7%
Cc1nnc(CN(C)C(=O)c2cc(COc3ccc(F)cc3Cl)on2)o1	nt	nt	12µM*	2.51µM*	?	2.82µM*
O=c1[nH]c(/C=C/c2ccccn2)nc2ccccc12	nt	nt	19µM*	1.58µM*	?	1.58µM*
Cc1ccc2oc(-c3ccc(NC(=O)c4ccncc4)cc3O)nc2c1	-9.1%	nt	?	-0.5%	?	24.4%
O=C(O)c1ccc(N=NN2CCCCCC2)cc1	-2.3%	4.47µM*	10.7µM*	?	7.2%	0.316µM*
C(#Cc1ccccc1)Cn1nnc2ccccc21	-3.6%	22.5%	16.9µM*	?	?	?
O=C(Nc1ccc(-c2nnc(-c3ccccc3)o2)cc1)C(F)(F)F	-2.6%	nt	?	1.58µM*	?	1.26µM*
O=C(Nc1ccccc1C(=O)O)c1ccc(Br)o1	-4.9%	5.6%	19µM*	?	?	?
O=S(=O)(NC(=S)c1ccccc1)c1ccc(F)cc1	nt	nt	3.2%	-1.4%	-6.4%	-0.5%
NC(=O)c1ccc(-c2ccc(Br)cc2)o1	-1.9%	3.4%	19µM*	6.9%	?	7.8%
O=S(=O)(NCc1ccco1)c1ccccc1Br	nt	nt	-0.1%	-1.8%	0.4%	-2.6%
Cc1cc(C)c2c(N)c(C(=O)c3ccc(Br)cc3)oc2n1	nt	nt	?	-1.1%	-3.5%	-0.2%
COc1ccc(NC(=O)N(C)C[C@H]2Oc3ccc(NC(=O)NC4CCCCC4)cc3C(=O)N([C@H](C)CO)C[C@@H]2C)cc1	nt	nt	nt	nt	3.5%	nt
